Hit rate of the full screen: of about 360,000 compounds, about 2,400 (0.67%) were called active. The sample as a whole holds a higher share of actives than the screen did. Unmarked numbers belong to inactive results. Rule as the data show it: active = enhancement above about 30%; inactive = the rest. Peptide text beside a SMILES is read from it. * marks the point of attachment. OPac = O=C(CO*)c1ccccc1; Bz = O=C(c1ccccc1)*
Biological target: Thyrotropin-releasing hormone receptor (Homo sapiens) (UniProt P34981)
Sequence (P34981 whole entry, looked up): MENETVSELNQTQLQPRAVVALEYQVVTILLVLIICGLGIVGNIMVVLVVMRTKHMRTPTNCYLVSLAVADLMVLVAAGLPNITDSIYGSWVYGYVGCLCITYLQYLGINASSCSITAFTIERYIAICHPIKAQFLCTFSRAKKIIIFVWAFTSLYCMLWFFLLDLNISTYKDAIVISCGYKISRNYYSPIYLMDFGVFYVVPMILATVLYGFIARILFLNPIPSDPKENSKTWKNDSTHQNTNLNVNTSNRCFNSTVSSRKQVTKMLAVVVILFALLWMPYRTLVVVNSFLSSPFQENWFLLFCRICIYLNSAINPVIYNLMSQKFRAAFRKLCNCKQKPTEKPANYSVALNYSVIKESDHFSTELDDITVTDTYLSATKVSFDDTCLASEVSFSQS
Test: qHTS for Small Molecule Agonists and Allosteric Enhancers of Human TRH Receptor: Primary Screen for Enhancers; also: 0% is about no effect
Details: TRHR cells, fluo-8 calcium fluorescence, EC20 TRH enhancement; at 2 µM; hits give high values
Source text: NIH Chemical Genomics Center [NCGC] NIH Molecular Libraries Probe Centers Network [MLPCN] MLPCN Grant: MH089816-01 Assay Submitter (PI): Marvin Gershengorn This project aims to identify small drug-like molecules that activate (agonists) the thyrotropin releasing hormone (TRH) receptor (TRHR) or enhance its TRH-stimulated activity (allosteric enhancers). TRHR, a drug-accessible cell surface receptor expressed in specific brain regions, and its ligand TRH have been implicated in several central nervous system disorders, including depression and anxiety. Small molecule TRHR agonists or allosteric enhancers that are metabolically stable and able to cross the blood-brain barrier might serve as probes to elucidate the roles of brain TRH receptors in animal models, and might be valuable as lead compounds for the development of drugs to treat patients with central nervous system disorders. Upon TRHR-Gq activation in TRHR cells, intracellular calcium is released from stores in the endoplasmic reticulum. […] This primary screen measures compound-induced enhancement of an EC20 stimulation of the receptor by its native ligand.
For the HTS assay freshly prepared cells are plated at a density of 2000/well in 3 ul of complete DMEM medium containing 10% serum in 1536-well plates and cultured over night at 37 C in a humidified incubator with 5% CO2. The next day, 2 ul of a no wash calcium dye (ABD Bioquest) was added to the cells and plates were incubated at room temperature for 1 hour. For the assay, assay plates were loaded into the FDSS kinetic plate reader. A 10 cycle (1 second/cycle) baseline measurement is taken and then the FDSS online 1536 pintool delivers 23 nl of compound library (as well as TRH controls) to the plate. The plate is measured for kinetically at 1 cycle/sec for 180 seconds and is considered to be the agonist portion of the assay (eg, compounds which activate a positive calcium response during this portion are flagged as potential agonists). Following the 180 second read, 1 ul of either an EC20 (positive modulation assay) is delivered by an onboard pipette head. Measurements are taken kinetically for an additional 180 seconds. TRHR FDSS Screening Protocol 1. Reagent, 3 uL 2000 cells/well 1536 TC treated Black plate in media containing 10% FCS 2. Time, 18 hours, 33.5C 5% CO2 (cells grown at 37C) 3. Reagent, 2 uL ABD fluo-8 Ca dye 4. Time, 30 min-1.5hrs hours, Room temp (6 plates/batch) 5. Detector, EX 480/EM 530C, FDSS 10 cycles baseline (1sec/cycle) 6. Compound, 23 nL of stock solution from library 7. Detector, EX 480/EM 530C, FDSS 230 cycles (1sec/cycle) Agonist mode 8. Compound, 1 ul EC20 of TRH made up in HEPES HBSS, 10 nM final 9. Detector, EX 480/EM 530C, FDSS 100 cycles (1sec/cycle) Potentiator mode

| Compound | enhancement |
| --- | --- |
| CCCCN(CC)CCCNC(=O)c1nn(C)c2c1CSc1ccccc1-2 | -0.263% |
| CCCn1c2ccccc2c2cnn(CC(=O)NCCCOC(C)C)c(=O)c21 | 10.8% |
| O=C(NCc1ccccn1)C1CCN(S(=O)(=O)c2ccc(Br)cc2)CC1 | -2.72% |
| COn1c(-c2ccc(Cl)cc2Cl)nc2ncccc21 | 31.3% (active) |
| Cc1ccc(-c2cn(S(=O)(=O)c3cccc([N+](=O)[O-])c3)nc2N)cc1 | 43.3% (active) |
| CCOC(=O)/C(C#N)=C\c1c(C)cc(C)c(COC(C)=O)c1C | 14.9% |
| O=[S+]([O-])(c1ccc2c(c1)OCCO2)N1CCN([S+](=O)([O-])c2c(Cl)cc(Cl)cc2Br)CC1 | -1.85% |
| Cc1ccc(C(=O)Nc2ccc(OCc3cc(=O)n4c5c(sc4n3)CCCC5)cc2)cc1 | -8.75% |
| Cc1ccc(S(=O)(=O)c2nc(-c3cccs3)oc2NCc2cccnc2)cc1 | -3.44% |
| COc1ccc(C2(C)ON(c3ccccc3C(F)(F)F)C2=O)cc1 (configuration not stated) | 35% (active) |
| Oc1ccc(Cl)cc1C1C=C(c2ccc3c(c2)OCO3)NC(c2c(F)cccc2Cl)N1 (configuration not stated) | -2.95% |
| CCOc1ccc(N(CC)C(=O)c2noc3c2COc2ccc(C)cc2-3)cc1 | -7.18% |
| Cc1ccc(C)c(NC(=O)CCC(=O)NNC(=O)c2cccs2)c1 | 30% (active) |
| Cc1cc(C(=O)CCl)c(C)n1CC1COc2ccccc2O1 (configuration not stated) | 45.8% (active) |
| COc1cccc(-c2cc(C(=O)Nc3ccc(C)cc3)[nH]n2)c1 | -0.168% |
| O=C(Nc1ccccc1)c1cccnc1Nc1ccccc1 | 47.9% (active) |
| Cc1ccc(C2CCN(C(=O)c3cnn(-c4ccccc4Cl)c3C3CCN(C(=O)OC(C)(C)C)CC3)C2)cc1 (configuration not stated) | 3.84% |
| C/C(=N/NC(=O)CN1CCN(S(=O)(=O)c2ccc(Br)cc2)CC1)c1ccncc1 | 1.09% |
| COc1ccc(OC)c(NC(=O)Cn2c(=O)n(Cc3ccccc3)c(=O)c3ccccc32)c1 | -7.19% |
| COc1ccc(NC(=O)CC2COc3ccccc3O2)c(OC)c1 (configuration not stated) | -4.66% |
| Cc1ccc(C(=O)Nc2ccc(OCc3cc(=O)n4c(C)csc4n3)cc2)cc1 | 44.4% (active) |
| CCOc1cc2[nH]c(=O)n(Cc3ccc(C(=O)NCCN(CC)CC)cc3)c(=O)c2cc1OCC | 6.62% |

| Compound | enhancement |
| --- | --- |
| COc1ccccc1C(=O)NCc1nnc(SC(C)C(=O)Nc2nccs2)n1C (configuration not stated) | -2.08% |
| Cc1nc(NC(=O)CN(C)S(=O)(=O)c2ccc(Cl)cc2)sc1C | 4.55% |
| O=[S+]([O-])(c1ccc(OC(F)(F)F)cc1)N1CCN([S+](=O)([O-])c2ccc3c(c2)OCCO3)CC1 | -5.08% |
| CCOC(=O)C1=C(O)/C(=C/c2cc(C)n(-c3ccccc3)c2C)N=C1C | 43.5% (active) |
| Cc1cccc(NC(=O)CN2CCCN(S(=O)(=O)c3ccc(Br)s3)CC2)c1 | 9.87% |
| Cc1ccccc1-c1nc2cc(NC(=O)c3cccc(OCCC(C)C)c3)ccc2o1 | -6.29% |
| CCOC(=O)CSc1nc(N2CCOCC2)c2c(c1C#N)CC(C(C)C)OC2 (configuration not stated) | -9.38% |
| O=c1[nH]oc(O)c1-c1ncc(C(F)(F)F)cc1Cl | 0.0064% |
| O=C(Nc1ccc(-c2nc3cc(NC(=O)c4ccccc4Cl)ccc3o2)cc1)c1ccccc1Cl | -6.24% |
| CCOc1ccccc1CNC(=O)c1ccc(-n2c(C)cc3c2CCC(C)C3)cc1 (configuration not stated) | -0.716% |
| O=C(CN1CCN(c2ncccn2)CC1)Nc1ccccc1C(F)(F)F | 0.988% |
| Cc1noc(C)c1-c1ccc2ncnc(NCc3ccc(F)c(F)c3)c2c1 | -4.49% |
| Cc1nn(CC(=O)NCCc2ccccc2)c(=O)c2c1sc1ccccc12 | -4.11% |
| COc1ccc(-c2ccc(=O)n(CC(=O)Nc3ccc(Br)cc3F)n2)cc1 | 5.81% |
| COc1ccccc1N1CCN(c2ncnc3onc(-c4cccc(Cl)c4)c23)CC1 | -1.85% |
| O=C(c1ccc2ccccc2n1)N1CCN(c2ccccc2Cl)CC1 | 2.59% |
| O=C(NC1(C(F)(F)F)N=C(c2ccccc2)N(C2CCCCC2)C1=O)c1ccccc1F (configuration not stated) | -3.75% |
| CCC(=O)N1CCc2cc(S(=O)(=O)NC(C(=O)NCCc3ccc(C)cc3)C(C)C)ccc21 (configuration not stated) | 18.2% |
| CC(C)Oc1ccc(NC(=O)c2cc3ccccc3o2)cc1 | 7.33% |
| C[C@H](NC(=O)NCCc1ccccc1)C(=O)O | 33.9% (active) |
| Cc1cccc(C(=O)NCc2nnc(SC(C)C(=O)Nc3nnc(C)s3)n2C)c1 (configuration not stated) | 37.6% (active) |
| O=C1N=C(N2CCOCC2)S/C1=C\C=C/c1ccccc1 | -2.61% |

| Compound | enhancement |
| --- | --- |
| CC1CC(C)CN(C(=O)CCNC(=O)Cn2cnc3ccccc3c2=O)C1 (configuration not stated) | 2.77% |
| COc1ccc(NC(=O)CSc2nc(NS(=O)(=O)c3ccc(C)cc3)cc(=O)[nH]2)cc1 | -7.18% |
| CC(C)C1Nc2c(C(=O)O)cccc2C(Nc2ccccc2C(=O)O)C1(C)C (configuration not stated) | 30.3% (active) |
| CC(C)Cn1c(C2CC(=O)N(c3ccccc3Cl)C2)nc2ccccc21 (configuration not stated) | -0.635% |
| CCNC(=O)c1ccc(OCC(=O)Nc2ccc(F)cc2)c(OC)c1 | 13.5% |
| COCC(C)NS(=O)(=O)c1ccc(N2CCCCS2(=O)=O)cc1 (configuration not stated) | 6.76% |
| COc1ccc2c(c1)Cc1sc(NC(=O)c3ccccc3Br)nc1-2 | 4.8% |
| CCOC(=O)C1CCN(C(=O)Nc2cccc(OC)c2)CC1 | -1.73% |
| COc1ccc(-c2[nH]c3c(c2-c2c(-n4cccc4)n(C)c(=O)n(C)c2=O)c(=O)n(C)c(=O)n3C)cc1 | 31.9% (active) |
| CCOc1ccc(C(C)=O)cc1COC(=O)CNC(=O)c1cccs1 | 34.6% (active) |
| O=C(CNC(=O)c1ccccc1)NCC(=O)OCC(=O)c1ccccc1 (Bz-Gly-Gly-OPac) | 48.2% (active) |
| CCCn1c2ccccc2c2cnn(CC(=O)N(CC)c3cc(C)ccc3C)c(=O)c21 | -3.36% |
| CSc1n[nH]c(=S)n1N | 4.42% |
| Cc1ccc(S(=O)(=O)NC(N)=NCCC[C@@H](NC(=O)CNC(=O)c2ccccc2)C(=O)Nc2cc(C(F)(F)F)ccc2Cl)cc1 | 2.23% |
| COc1cc(CNCCSc2nnnn2C)ccc1OCc1ccc(Cl)cc1Cl | 1.67% |
| Cc1ccc(OC(=O)CSc2nnc(-c3cccs3)o2)cc1 | -4.22% |
| Cc1cc(OC(C)C(=O)Nc2sc3c(c2C(N)=O)CCCC3)ccc1Cl (configuration not stated) | 34.9% (active) |
| COc1ccc(Nc2ncc3c(n2)CCN(C(=O)OC(C)(C)C)C3)cc1 | 2.63% |
| Cn1c(C(=O)N2CCCC(C(=O)NCc3ccccc3)C2)cc2sccc21 (configuration not stated) | 4.18% |
| Cc1cc(C)cc(NC(=O)CCCc2nc(-c3ccccc3Cl)no2)c1 | -21.4% |
| COC(=O)c1cnc(N2CCN(c3ccccc3OC)CC2)c2ccccc12 | -10.4% |
| COc1cc(NC(=O)c2noc3c2CSc2ccccc2-3)cc(OC)c1OC | 4.94% |

| Compound | enhancement |
| --- | --- |
| COc1ccc(S(=O)(=O)N/N=C\c2ccc(OC)c(COc3ccc(C)cc3[N+](=O)[O-])c2)cc1 | -2.77% |
| Cc1ccc(NC(=O)CN2c3ccccc3S(=O)(=O)c3ccccc32)cc1F | 10.5% |
| COc1ccc(CN2CCN(C(=O)CCC(=O)Nc3nnc(C(C)C)s3)CC2)cc1F | -5.21% |
| CC(=O)c1cccc(NC(=O)CSc2nc3c(c(=O)[nH]2)CCC3)c1 | -3.58% |
| Cc1cc(C)c2oc(C(=O)Nc3ccc(S(=O)(=O)N(C)c4ccccc4)cc3)cc(=O)c2c1 | 0.252% |
| O=S(=O)(c1cccs1)N1CCN(CCOc2ccccc2)CC1 | 5.02% |
| O=C(Nc1ccccc1N1CCN(C(=O)c2ccccc2)CC1)c1ccco1 | 7.38% |
| Cc1cc(C)n(S(=O)(=O)c2cccc([N+](=O)[O-])c2)n1 | -7.84% |
| CCOC(=O)c1ccc(NC(=O)c2ncn(-c3ccccc3)n2)cc1 | -1.95% |
| CCOC(=O)Cc1csc(NC(=O)CN(C)S(=O)(=O)c2ccc3c(c2)CCC(=O)N3)n1 | 32.8% (active) |
| COc1ccc(-c2csc(-c3c(N)c(C(=O)c4ccc(OC)c(OC)c4)n4ccccc34)n2)cc1 | 0.214% |
| COc1cccc(CC2(CO)CCN(Cc3cnc(-c4cccc(C)c4)nc3)CC2)c1 | 1.96% |
| CN1CCN(c2oc(-c3ccc(COc4ccc(Cl)cc4)o3)nc2C#N)CC1 | 0.896% |
| N#Cc1nc(Nc2cccc(Cl)c2)nc(NC2CCCC2)n1 | -7.23% |
| C/C(=N/OC(=O)c1ccc(Br)cc1)c1ccc(C)cc1 | 61.7% (active) |
| CC(C)(C)OC(=O)N1CCC(c2c(C(=O)NCc3ccccn3)cnn2-c2ccc(F)cc2)CC1 | 0.916% |
| Cc1c(C(=O)Nc2cccc(Cl)c2)oc2ccc(S(=O)(=O)N3CCOCC3)cc12 | -6.24% |
| COc1cccc(CNC(=O)Cn2ncn3c(cc4ccccc43)c2=O)c1 | 4.48% |
| COc1cc(OC)c(NC(=O)c2c3c(nn2C)-c2ccccc2SC3)cc1Cl | 2.77% |
| CCOc1ncccc1C(=O)OCC(=O)NC1CC1 | 6.62% |
| Cc1ccc(CCNC(=O)c2ccc3c(c2)N(Cc2cc(C)ccc2C)C(=O)c2ccccc2S3=O)cc1 (configuration not stated) | 26.1% |
